# Source: ChEMBL document CHEMBL4513216, “Probing the Open Global Health Chemical Diversity Library for Multistage-Active Starting Points for Next-Generation Antimalarials” (ACS Infect Dis, 2020)
# Among all 69,000 compounds or so, about 8,600 (12%) showed an effect of 50% or more. The sample holds strong results, similar compounds and a random draw of the others, so the mix is not that of the screen.
# System: Plasmodium berghei
# Test: Screen against P. berghei liver stage (PbLuc), transformed with Luciferase, at 10uM
# Format: functional, HepG2
# Conditions: tested at 10 uM
row,Compound,INHIBITION [%]
1,O=C(NCCNC(=O)c1scnc1Cl)c1ccccc1,30.3
2,COc1ccccc1C1=NOC(CC2(C(=O)NC(C)C)CCOCC2)C1 (stereo not given),-29.8
3,Nc1nccc(N2CCNC(C(=O)NCc3ccccn3)C2)n1 (stereo not given),52.6
4,Cc1noc(C)c1S(=O)(=O)NC(=O)COc1cccc(C(C)C)c1,13.3
5,CN(C)CCN1C[C@@H]2CN(C(=O)C3CC=CC3)C[C@@H]2C1=O,8.31
6,CN(C)C(=O)N1CCc2onc(C(=O)Nc3cccnc3)c2C1,-40.5
7,CCCNC(=O)c1cc(Br)c2c(c1)OCCO2,31.2
8,CCS(=O)(=O)N1CCCC2(COCCN(c3nnc(C)o3)C2)C1 (stereo not given),29.8
9,O=C1CCC2(CCCN(c3ncc(F)cn3)CC2)N1Cc1ccccc1 (stereo not given),-2.17
10,CCNC(=O)CNS(=O)(=O)c1cc(Br)ccc1F,53.6
11,CC(Nc1c(F)cc(C#N)cc1F)c1cccc(S(N)(=O)=O)c1 (stereo not given),-68.1
12,CC(=O)NCCNC(=O)NCC1Cc2ccccc2O1 (stereo not given),1.56
13,CN(c1ncc(S(N)(=O)=O)s1)C1CCc2ccccc21 (stereo not given),36.5
14,CCOc1ccc(C(=O)CC(SC2CCCCC2)C(=O)O)cc1 (stereo not given),16.1
15,Cc1nn2cccnc2c1C(=O)NCc1ccccc1OCC1CC1,18.3
16,Cc1nc(C(F)(F)F)nc(N2CCC(O)(C(=O)O)CC2)c1C,24.4
17,Cc1ccccc1-c1noc(CNc2ccc(F)cc2OCCO)n1,52.6
18,COc1cccc2c(=O)n(Cc3cc(C4CC4)[nH]n3)cnc12,-6.94
19,COCCN1CCC(C(=O)N(C)Cc2cccc(Cl)c2)C1 (stereo not given),13.9
20,COCCNC(=O)c1cc(S(=O)(=O)N2CCCCCC2)cs1,45.6
21,CCC(=O)N1CCCC1c1ccsc1 (stereo not given),50.4
22,O=C(c1ccccn1)N1CCC(Cc2cnc3[nH]ccc3c2)CC1,-12.2
23,CCN1CCOCC2(CCCN(C(=O)c3ccccc3F)C2)C1 (stereo not given),-60.3
24,CN(C)c1ccc(NC(=O)NCc2ccccn2)cn1,13.9

row,Compound,INHIBITION [%]
1,CC(=O)N1CCN(c2cc(CCNC(=O)C(C)C)nc(C3CC3)n2)CC1,18.3
2,CC(C)OC(=O)N1C[C@@H]2CC[C@H]1CN(C(=O)c1ccccn1)C2,-26.4
3,CCCc1nc(CN2CCOC(CNc3cccnn3)C2)cs1 (stereo not given),58.9
4,O=C(O)[C@@H]1CN(C2CCCCC2)C[C@H]1C1CC1,9.34
5,Cc1cc(CNc2ccc(-c3nc(C4CC4)no3)cn2)no1,-28.3
6,COCCc1ncc(CN2C[C@@H](C(=O)O)[C@H](C(C)C)C2)cn1,50.2
7,CCS(=O)(=O)c1ccc(N2CCC(NC(=O)CCC(C)C)CC2)cc1,42.6
8,CN(CCc1cccs1)C(=O)Nc1cccc(S(C)(=O)=O)c1,-93.6
9,Cc1ccn(-c2ccccc2NCc2scnc2C)n1,58.3
10,CCNC(=O)[C@@H]1C[C@H](NC(=O)c2cc(=O)[nH]c3ccc(C)cc23)CN1C,29.4
11,COC(=O)CCSc1nncn1-c1ccc(OC)nc1,22.6
12,CN(C)Cc1cc(=O)n2c(n1)CN(C(=O)Cc1ccsc1)CCC2,33.5
13,CNS(=O)(=O)CCCN(C)Cc1cc(C)ccc1OC,59.1
14,CSc1nccc(N2C[C@H]3CC[C@@H](C2)N(CC2CCC2)C3=O)n1,22.3
15,Cc1ccc(CN2CCC3(CC2)CC(CC(=O)NC(C)C)CO3)s1 (stereo not given),-62.7
16,Cc1ccc2cccc(S(=O)(=O)N(C)CC3CCN(C)C3)c2n1 (stereo not given),16
17,NC(=O)C1CN(C(=O)Nc2ccccc2N2CCCCCC2)CCO1 (stereo not given),-22.7
18,CCc1cc(C(=O)N[C@H]2CN(CCS(C)(=O)=O)C[C@@H]2C2CC2)[nH]n1,55
19,CN(C)c1nc2cn(C3CC(C)(C)NC(C)(C)C3)c(=O)c-2c[nH]1,20.1
20,O=C(NC1CC1)[C@H]1CC[C@@H]2[C@@H](CCN2Cc2ccsc2)O1,20.9
21,Nc1nc2c(c(NC(=O)Nc3cccc(Cl)c3)n1)CCCC2,88.8
22,COCC1CN(S(=O)(=O)Cc2ccccc2)Cc2c1cnn2C (stereo not given),54.1
23,Cc1c(-c2cc(C(F)F)nc3sc(C(N)=O)c(N)c23)cnn1C,-17.2
24,CC(C)c1cc(COCCCC(=O)O)no1,38.2

row,Compound,INHIBITION [%]
1,O=C(C1CCOC1)N1CCC2(CC1)Cc1ccccc1CNC2=O (stereo not given),2.26
2,CCCn1cc(C(=O)NC2CCC(n3cnnc3)CC2)c(C)n1 (stereo not given),18.5
3,CCOC(=O)CC(C)Nc1nc(C2CCCC2)nc2c1cnn2C (stereo not given),61
4,Cc1ccc(OCC(=O)NS(=O)(=O)Cc2ccccc2)cc1,69.8
5,CCc1ccc(S(=O)(=O)N2CC3(COC(C)(C)OC3)C2)s1,42.7
6,Cc1ccc(CNC(c2cccc(F)c2)c2nccn2C)o1 (stereo not given),24.2
7,Cn1ncc(C(=O)N2CCN(CCS(C)(=O)=O)CC2)c1Cl,30.95
8,COC(=O)[C@H](CSC)Nc1nc(C2CCCC2)nc2c1cnn2C,52.6
9,CCN1CC2(CC1=O)CN(C(=O)c1ccco1)CCN(C(=O)N(C)C)C2 (stereo not given),5.14
10,Cc1ccccc1C(=O)NC1CCN(c2cnn(C)c2)C1=O (stereo not given),11.7
11,CC(C(=O)N1CCN(Cc2ccc(C#N)cc2)CC1)n1ccnc1 (stereo not given),23.5
12,COc1ccccc1NC(=O)NCCCC(=O)Nc1cn[nH]c1,-12.1
13,CC(O)CCn1ccc2[nH]c(=O)c(C#N)cc2c1=O (stereo not given),-1.09
14,COc1cccc(SCC(=O)N2CCC(N3CCCC3=O)CC2)c1,43.9
15,Cc1nc(CN2CC3(CCN(c4ncccn4)C3)CC2=O)cs1 (stereo not given),18.2
16,Cn1nc(COc2cccnc2)c2c1CCN(Cc1ccco1)C2,31.4
17,Cc1cnc(CN(C)C2CCCN(c3cccnn3)C2)cn1 (stereo not given),3.19
18,Cc1ccc(C(=O)Nc2ccc(N3CCC(O)CC3)c(C#N)c2)s1,17.6
19,CN(Cc1ccc(Cl)c(Cl)c1)C(=O)CNC(N)=O,-36.3
20,Cc1cc(C)n(CC2CCCN2C(=O)c2cnccn2)n1 (stereo not given),-3.7
21,COc1ncccc1CN1Cc2nnn(C)c2C(COCC2CC2)C1 (stereo not given),28.4
22,CN(C)c1ncccc1CNC(=O)NCc1cccs1,41.2
